Screens from PubChem.
This is a sample that favours compounds with a hit; in the whole collection about 1.2% have one here.
RGS4-Gao reg: modulates binding of RGS4 to human Galphao. AID 1415. Multiplexed bead flow cytometry; actives lie on both sides. binding response (% of control), % at 10 µM. 220,000 tested, 0.33% active; in the data active = binding response below about 49% or above about 150%; inactive = in between;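 note: fluorescent Galphao activated with aluminum fluoride binding bead-coupled RGS4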
Target sequence (P09471 whole entry, looked up): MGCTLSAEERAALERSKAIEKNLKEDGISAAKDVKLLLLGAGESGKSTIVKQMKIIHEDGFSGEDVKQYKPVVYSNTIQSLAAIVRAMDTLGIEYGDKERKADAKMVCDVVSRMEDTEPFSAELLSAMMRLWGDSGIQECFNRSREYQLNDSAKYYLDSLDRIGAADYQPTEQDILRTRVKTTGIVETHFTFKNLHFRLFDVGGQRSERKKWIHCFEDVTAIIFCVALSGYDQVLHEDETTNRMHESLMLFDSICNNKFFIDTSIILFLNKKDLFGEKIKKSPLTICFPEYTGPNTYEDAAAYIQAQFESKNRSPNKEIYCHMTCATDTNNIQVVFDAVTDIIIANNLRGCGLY
RGS16-Gao: regulators of human RGS16-Galphao interaction; binding response (% of control), % at 10 µM; O15492+P09471; 220,000 tested, 0.38% active; AID 1441; bead-based flow cytometry RGS16-Galphao binding, fluorescence; actives lie on both sides;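 note: Galphao activated by GDP with aluminum fluoride before binding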
Target sequence (O15492 whole entry, looked up): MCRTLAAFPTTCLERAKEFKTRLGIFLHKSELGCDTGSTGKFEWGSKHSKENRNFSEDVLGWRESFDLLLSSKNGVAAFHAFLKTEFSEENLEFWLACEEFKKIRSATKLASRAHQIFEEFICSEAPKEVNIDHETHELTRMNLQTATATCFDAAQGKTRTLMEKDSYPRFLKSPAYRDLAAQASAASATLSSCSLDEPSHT
Target sequence (P09471 whole entry, looked up): as the sequence (P09471 whole entry, looked up) above
RGS8-Gao reg: human RGS8-Galphao interaction regulation; P09471; multiplexed bead flow cytometry, RGS8-Galphao binding; actives lie on both sides; response (percent of control binding), % at 10 µM; 220,000 tested, 0.34% active; AID 1423; in the data active = response below about 60% or above about 140%; inactive = in between;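 note: Galphao activated as the GDP aluminium fluoride complex binding bead-coupled RGS8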
GSH fluor: GSH bead compound fluorescence profile; 190,000 tested, 0.25% active; AID 1776; fluorescence (KMESF) at 10 µM; GSH beads flow cytometry, compound fluorescence 488/530 nm; hits give high values; in the data active = fluorescence above about 89;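 note: glutathione beads carrying GST-tagged Bcl family fusion proteins plus one bare bead set; values are compound well signal with DMSO vehicle wells as background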
Avidin fluor: avidin bead compound fluorescence profile; 220,000 tested, 0.38% active; fluorescence (KMESF) at 10 µM; AID 1775; Avidin beads, compound fluorescence 488/530 nm, flow cytometry; hits give high values; in the data active = fluorescence above about 47
RGS7-Gao: human RGS7-Galphao interaction regulation | 220,000 tested, 0.35% active | binding response (% of control), % at 10 µM | P09471 | AID 1439 | Multiplexed bead flow cytometry, RGS7-Galphao binding; actives lie on both sides; in the data active = binding response below about 49% or above about 150%; inconclusive = no clear call, values can overlap the other calls; inactive = in between;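 note: fluorescent Galphao held in activated GDP-AlF4 state binding bead-coupled RGS7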
RGS4-Gao HTS: RGS4-Galphao interaction regulator (human); AID 1504; shares compounds with RGS16-Gao; RGS4–Galpha-o binding response, % at 10 µM; multiplexed bead flow cytometry, RGS–Galpha-o binding; 1,600 tested, 99% active;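 note: fluorescently labeled Galpha-o bound to GDP with aluminium fluoride binding biotinylated RGS beads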
Biotin-avidin: counter-screen: compounds disrupting biotin binding to avidin beads. AID 1783. streptavidin beads, fluorescein-biotin binding, flow cytometry. inhibition, % at 10 µM. shares compounds with RGS16-Gao. 1,700 tested, under 10 active;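 active = inhibition above 50%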;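 note: median green fluorescence of gated singlet beads compared with DMSO control wells; 0% = DMSO wells and 100% = complete loss of bead fluorescence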
RGS8-Gao single: RGS8-Galphao interaction regulation, single point confirmation; shares compounds with RGS16-Gao; bead-based flow cytometry RGS8-Galphao binding, fluorescence; actives lie on both sides; binding response (% of control), % at 10 µM; 1,700 tested, 3% active; AID 1836; in the data active = binding response below about 72% or above about 130%; inactive = in between;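 note: Galphao activated as GDP AlF4 complex before binding bead RGS8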
RGS7-Gao confirm: confirmation of regulators of human RGS7-Galphao interaction; response (percent of control binding), % at 10 µM; shares compounds with RGS16-Gao; 1,700 tested, 7.8% active; bead-based flow cytometry RGS7-Galphao binding; actives lie on both sides; AID 1837; in the data active = response below about 75% or above about 130%; inactive = in between;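 note: fluorescent Galphao activated with GDP and aluminum fluoride binding bead-coupled RGS7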
RGS16-Gao single: confirmation of regulators of human RGS16-Galphao interaction; shares compounds with RGS16-Gao; bead-based flow cytometry, RGS16-Galphao binding; actives lie on both sides; response (% of control binding), % at 10 µM; 1,700 tested, 4% active; in the data active = response below about 74% or above about 130%; inactive = in between;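 note: Galphao activated as the GDP aluminium fluoride complex binding bead-coupled RGS16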
RGS4-Gao single: confirmation of regulators of human RGS4-Galphao interaction | RGS4-Galphao binding, multiplexed bead flow cytometry; actives lie on both sides | binding response (% of control), % at 10 µM | 1,700 tested, 4% active | shares compounds with RGS16-Gao; in the data active = binding response below about 74% or above about 130%; inactive = in between
RGS19-Gao single: confirmation of regulators of human RGS19-Galphao interaction | shares compounds with RGS16-Gao | bead-based flow cytometry RGS19-Galphao binding; actives lie on both sides | response (percent of control binding), % at 10 µM | 1,700 tested, 5% active | AID 1841; in the data active = response below about 50% or above about 160%; inactive = in between;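 note: 100% = no compound control and 0% = blank background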
Numbers without * were called inactive; i = inactive; ? = inconclusive; . = no result given; [ ] = dose if it differs, or a comment. Unless noted, the rule behind the calls is not given here.

SMILES | RGS4-Gao reg | RGS16-Gao | RGS8-Gao reg | GSH fluor | Avidin fluor | RGS7-Gao | Biotin-avidin | RGS8-Gao single | RGS7-Gao confirm | RGS16-Gao single | RGS4-Gao single | RGS19-Gao single | others
O=C(CSc1nnc(-c2cnccn2)n1Cc1ccco1)c1ccc2ccccc2c1 | 29* | 19* | 22* | 31 | 2 | 25* | 1 | 103 | 104 | 105 | 105 | 111
COc1cccc2cc(C(C)=O)oc12 | 100 | 112 | 97 | 20 | 8 | 96 | . | . | . | . | . | .
Cc1c(NC(=O)/C=C/c2ccc(S(=O)(=O)N3CCOCC3)cc2)c(=O)n(-c2ccccc2)n1C | 97 | 99 | 100 | 14 | 11 | 99 | . | . | . | . | . | .
O=Cc1ccc(-c2ccc(Cl)cc2Cl)[nH]1 | 26* | 15* | 26* | 16 | 2 | 16* | 2 | 109 | 108 | 112 | 106 | 97
COc1ccc(C2=CC(=O)C=CC2=O)cc1 | 93 | 67 | 71 | . | 5 | ? | 1 | 53* | 80 | 15* | 97 | 32*
COCCNC(=O)Cn1nc(-c2ccccc2OC)ccc1=O | 133 | 383 | 158*[activator] | 57 | 5 | 133 | 1 | 107 | 82 | 104 | 91 | 56 | RGS4-Gao HTS=133*
COc1ccc(CNCCSc2nnnn2C)c(OC)c1OC | 104 | 107 | 105 | 13 | 13 | 107 | . | . | . | . | . | .
CCC(C)(C)NC(=O)CCCSc1nc2ccccc2[nH]1 | 96 | 104 | 98 | . | . | ? | . | . | . | . | . | .
Cc1cc(C)cc(NC(=O)CSc2nc(CSc3ccc(Cl)cc3)cc(=O)[nH]2)c1 | 98 | 102 | 102 | . | 10 | ? | . | . | . | . | . | .
Cn1c(-c2cccc(Br)c2)cnc1NCc1cccnc1 | 104 | 106 | 104 | 28 | 14 | 97 | . | . | . | . | . | .
O=C1CCCc2ccccc2N1Cc1cccc(F)c1 | 99 | 100 | 100 | 12 | 20 | 99 | . | . | . | . | . | .
CCOC(=O)N1CCC(NC(=O)c2ccc(N3CCC4(CC3)OCCO4)c([N+](=O)[O-])c2)CC1 | 100 | 99 | 99 | 16 | 14 | 101 | . | . | . | . | . | .
Cc1ccccc1C(C(=O)NC1CCCCC1)N(C(=O)c1ccccn1)c1cccnc1 (centres undefined) | 102 | 103 | 105 | 24 | 10 | 106 | . | . | . | . | . | .
O=C(CSc1n[nH]c(-c2ccccc2F)n1)NCC(=O)Nc1ccc(F)c(F)c1F | 106 | 106 | 104 | 12 | 12 | ? | . | . | . | . | . | .
Cc1cc(C)c2oc(C(=O)Nc3ccc(S(=O)(=O)N4CCCC(C)C4)cc3)cc(=O)c2c1 (centres undefined) | 152*[activator] | 146 | 103 | 17 | 93* | 168*[activator] | -2 | 104 | 98 | 102 | 103 | 107
CCN(CC)C(=O)Cn1cc(C(=O)C(=O)NCc2ccco2)c2ccccc21 | 113 | 194 | 131 | 23 | 25 | 111 | . | . | . | . | . | .
Cc1ccc(-c2nnc(Nc3ccc4c(c3)nc(C)n4C)c3ccccc23)cc1 | 98 | 100 | 100 | 12 | 32 | 97 | . | . | . | . | . | .
Cc1onc(-c2ccccc2Cl)c1C(=O)Nc1nn[nH]n1 | 47* | -3 | 53* | 5 | 2 | 52 | 0 | 108 | 109 | 110 | 104 | 113
CN(CC(=O)N1CCN(c2cccc(Cl)c2)CC1)S(=O)(=O)c1cccs1 | 177*[activator] | 178*[activator] | 131 | 32 | . | 144 | -2 | 101 | 97 | 100 | 99 | 99
COC(=O)Nc1csc2c1NC(=O)CCCC2 | -9.2* | -4.2* | 18* | . | -1 | ? | -1 | 95 | 84 | 91 | 93 | 99
Cc1nc2ccc(NC(=S)NC3CCCCC3)cc2nc1C | 101 | 105 | 100 | 18 | 6 | 105 | . | . | . | . | . | .
CCC(C)(C)c1nnc(NC(=O)c2cccc([N+](=O)[O-])c2)s1 | 89 | 20* | 75 | 12 | 2 | 89 | 2 | 103 | 105 | 109 | 107 | 92 | RGS4-Gao HTS=89*
CC(=O)N1CCc2cc(S(=O)(=O)NC(Cc3ccccc3)C(=O)Nc3cc(C)ccn3)ccc21 (centres undefined) | 129 | 940 | 153*[activator] | 34 | 5 | 118 | i | 100 | 101 | 102 | 102 | 105 | RGS4-Gao HTS=129*
CCOC(=O)c1cccc(C(=O)Nc2nc3ccc(OC)cc3s2)n1 | 99 | 95 | 100 | 13 | 11 | 101 | . | . | . | . | . | .
CC(C)CNC(=O)NC(=O)COC(=O)c1ccccc1Sc1ccc(C(F)(F)F)cc1[N+](=O)[O-] | 104 | 95 | 98 | 11 | 23 | 105 | . | . | . | . | . | .
SMILES | RGS4-Gao reg | RGS16-Gao | RGS8-Gao reg | GSH fluor | Avidin fluor | RGS7-Gao | Biotin-avidin | RGS8-Gao single | RGS7-Gao confirm | RGS16-Gao single | RGS4-Gao single | RGS19-Gao single | others
CCS(=O)(=O)c1ccc(O)c(NC(=O)Nc2ccccc2OC)c1 | 100 | 104 | 99 | . | 8 | ? | . | . | . | . | . | .
CC(C)CC(NC(=O)c1ccccc1)C(=O)OCC(=O)Nc1ccc(Br)cn1 (centres undefined) | 137 | 120 | 92 | 36 | 346* | 238*[activator] | -1 | 96 | 94 | 93 | 94 | 101 | RGS4-Gao HTS=137*
NC1=NC(=O)CC(C(=O)NCCc2ccccc2)S1 (centres undefined) | -82* | -73* | 3.8* | 10 | . | -29* | -2 | 115 | 161*[activator] | 130*[activator] | 137*[activator] | 326*[activator]
NC1=NC(=O)CC(C(=O)Nc2cccc3ccccc23)S1 (centres undefined) | 107 | 121 | 115 | 10 | 25 | 109 | . | . | . | . | . | .
CCOC(=O)N1CCN(C(=O)/C=C/c2c(C)nn(-c3ccc(F)cc3)c2Cl)CC1 | 94 | 96 | 98 | 13 | 9 | 96 | . | . | . | . | . | .
C/C(=N\NC(=O)Cc1cccn1C)c1cccs1 | 34* | 27 | 30* | 21 | -2 | 31* | -1 | 102 | 104 | 102 | 104 | 106
CCN1CCN(C(=O)C2CCN(S(=O)(=O)c3cccc4cccnc34)CC2)CC1 | 104 | 192*[activator] | 120 | 20 | 13 | 115 | -1 | 101 | 100 | 105 | 103 | 103 | RGS4-Gao HTS=104*
COc1ccc(NC(=O)NCCCN2CCN(c3ccccc3F)CC2)cc1 | 12* | 8.9* | 22* | . | 0 | ? | 2 | 112 | 114 | 111 | 113 | 104
